Out of some 1,300 compounds screened, about 850 (65%) were called active. Not shown: some 1% with an inconclusive outcome. No rule for the calls is given here. The set was probably picked from earlier hits. The list is a sample of the results. Results with a measured potency or affinity are listed apart.
biological target: Dual specificity tyrosine-phosphorylation-regulated kinase 1A (Rattus norvegicus) (UniProt Q63470); test: rat Dyrk1A kinase inhibitors, dose response, biochemical, cherry-pick, plate reader, 2124-01 (AID 588345); details: Dyrk1A kinase biochemical assay; series mostly up to 12 µM

outcome, inactive:
O=S1(=O)N=C(N(Cc2cccs2)c2ccc(O)cc2)c2ccccc21
CCCCC(=O)Nc1cc(Cl)ccc1C(=O)O
CC(C)CC(NC(=O)C1CCC(C)CC1)C(=O)Nc1ccc2c(c1)OCCO2 (stereo not given)
O=C(O)c1cc2ccccc2c2cc(Br)ccc12
CCOCC(=O)Nc1nc2c(s1)C(=O)CC(C)(C)C2
O=C1CCCc2c1cc(C(=O)NCCCN1CCOCC1)c(=O)n2-c1ccc(Cl)cc1
CCOc1ccccc1C(=O)Nc1ccccc1C(N)=O
c1ccc2c(-c3nc(C4CCCCC4)no3)cc(-c3ccncc3)nc2c1
COc1cccc(C(=O)NNC(=O)/C=C/c2ccccc2)c1
O=C(O)/C=C/c1ccc2noc(-c3ccccc3)c2c1
O=C(/C=C/c1ccccc1)Nc1cccc(C(=O)NC2CC2)c1
Nc1nonc1-n1nnc(C(=O)N/N=C\c2ccncc2)c1CN1CCCCC1
COc1cc2cnc(-c3ccccc3)c(-c3ccc([N+](=O)[O-])cc3)c2cc1OC
COC(=O)CSc1nc(N)c(C#N)c(C(C)C)c1C#N
COc1ccc2nc3c(cc2c1)c(NC(=O)C1CCCO1)nn3CC(C)C (stereo not given)
N#Cc1nc(-c2cccs2)oc1NCc1ccccc1Cl
Cc1cccc(Cl)c1OCCCCn1ccnc1
c1cncc(-c2nc(NCCCn3ccnc3)c3ccccc3n2)c1
COc1cc(O)c2c(=O)c3c(O)ccc(O)c3oc2c1
O=C(NN1C(=O)/C(=C/c2ccc(O)c([N+](=O)[O-])c2)SC1=S)c1ccccc1Cl
CCCCOc1cccc(C(=O)NC(=S)Nc2ccc(Cl)c(C(=O)O)c2)c1
CSCC(=O)Nc1nc(-c2ccc3c(c2)OCCO3)cs1
CC(C)c1nnc(NC(=O)Cn2nc(-c3ccc4c(c3)OCCO4)ccc2=O)s1
CCC(=O)Nc1nc(-c2ccc3c(c2)OCCO3)cs1
c1ccc(Cc2nnc3sc(-c4ccc5c(c4)OCCO5)nn23)cc1
Cn1nnnc1Sc1ncnc2scc(-c3ccc[nH]3)c12
CCCn1cnc2scc(-c3ccc(OC)cc3)c2c1=O
COCCCN(C(C)=O)c1nc(-c2ccc(OC)cc2)cs1
COc1cc(CO)cc(Br)c1OCc1cccnc1
COc1cccc(/C=N/n2c(COc3ccccc3)n[nH]c2=S)c1O
COC(=O)C1=C(C)N(CCCC(=O)O)C(=O)NC1c1ccc(Cl)cc1 (stereo not given)
COc1ccc(-n2c(C)nc3cc(C(=O)NCc4ccco4)ccc32)cc1
COc1ccc(-n2c(C)nc3cc(C(=O)NCc4ccc5c(c4)OCO5)ccc32)cc1
Cc1cccc(-n2nc3c(c2NC(=O)CCC2CCCCC2)CS(=O)C3)c1C (stereo not given)
Cc1noc(NS(=O)(=O)c2ccc(N/C=C\C(=O)c3ccc(Br)cc3)cc2)c1C
COc1ccc(C(=O)Nc2nc3ccccc3[nH]2)cc1S(=O)(=O)N1CCOCC1
C=CCN1C(=O)/C(=C/c2ccccc2)S/C1=N/c1nccs1
CC(C)(C)NC(=O)C(=O)NC(=O)c1c(F)cccc1Cl
O=C(c1ccc2c(c1)OCCCO2)N1CCCCC1
CC(NC(=O)COC(=O)c1ccc([N+](=O)[O-])s1)c1ccccc1 (stereo not given)
CCOC(=O)C1=C(C)OC(N)=C(C#N)C1c1cc2c(cc1Br)OCO2 (stereo not given)
COC(=O)c1nn(-c2ccc3c(c2)OCO3)cc1O
C=CCOC(=O)C1=C(C)NC(=O)NC1c1ccc(Cl)cc1 (stereo not given)
C=CCc1ccc(OCCOc2ccc(/C=N/n3cnnc3)cc2OCC)c(OC)c1
Cc1ccccc1C(=O)N1CCN(c2ccc(NC(=O)c3cccc(OC(C)C)c3)cc2)CC1
O=C(Nc1ccc(Cl)cc1)c1csc(-c2ccncc2)n1
O=C(Nc1ccc(F)cc1F)c1csc(-c2ccncc2)n1
c1ccc(-c2nnc3sc(Cc4cccs4)nn23)cc1
COC(=O)[C@]1(CC(C)C)N[C@H](c2ccc(-c3cccc(Cl)c3)cc2)[C@@H]2C(=O)N(C)C(=O)[C@@H]21
Cc1cccc(CNc2ncnc3ccc(-c4ccoc4)cc23)c1
CN(C)/C=C1/Oc2c(ccc3ccccc23)C1=O
COc1cc(-c2cn(S(=O)(=O)c3cccc4nsnc34)nc2N)cc(OC)c1OC
CCn1c2ccccc2c2cc(/C=N/O)ccc21
Cc1ccccc1NC(=O)CSc1[nH]c(=O)cc(C)c1C#N
CCN1CCN(Cc2ccc(NC(=O)c3ccc(C)c(NC(=O)c4csc(-c5ccncc5)n4)c3)cc2C(F)(F)F)CC1
Cn1c(-c2ccccc2)c(C=O)c2ccccc21
Cc1ccccc1NC(=O)C1CCCN1S(=O)(=O)c1ccc2c(c1)n(C)c(=O)c(=O)n2C (stereo not given)
Cc1ccc(S(=O)(=O)/N=C2\C=C(Nc3cccc(C(=O)O)c3)C(=O)c3ccccc32)c(C)c1
CCOC(=O)C[C@H]1c2cc(C(F)(F)F)ccc2S(=O)(=O)N1C(C)C
COc1ccc(-c2nn(-c3ccccc3)cc2CO)cc1
Cc1nc2c(c3c1[nH]c1ccccc13)C(=O)CC(C)(C)C2
CN(C)S(=O)(=O)c1ccc(Cl)c(C(=O)Nc2cccc3ncccc23)c1
OCC[C@@H]1C[C@H](O)[C@@H](O)[C@@]2(CCc3ccccc3CO2)O1
CC(=O)c1cccc(NC(=O)Nc2cccs2)c1
COC(=O)c1cc(NC(=O)Nc2cccc(Cl)c2)ccc1Cl
COc1ccc(S(=O)(=O)N(C)C[C@H]2Oc3ccc(NS(=O)(=O)c4cccs4)cc3CC(=O)N([C@H](C)CO)C[C@H]2C)cc1
CCOc1ccc(C2CC(c3cccc(OC)c3)Nc3nc(N)nn32)cc1 (stereo not given)
N#C/C(=C\c1ccc(O)c(O)c1)C(=O)NCCc1ccccc1
COc1cccc(C(=O)c2sc(NC(C)C)nc2N)c1
O=C1CC(c2ccc(S(=O)(=O)NC3CC3)cc2)CN1 (stereo not given)
